Measurements taken from PubChem BioAssay (Tox21).
Records with an inconclusive call do not appear. A call without a number means that no potency is given here. The source made the active and inactive calls. Calls come from the whole dose curve; as a rule, active = well fitted cell-killing curve with a large enough effect in the repeat runs; inconclusive = weak or mixed curves, or effect the other way; inactive = flat fitted curve, though single readings scatter.

Assay: qHTS RealTime-Glo MT Cell Viability Assay in HEK293 cells - 0 hour (AID 1224880); note: top concentration of the series differs between compounds; nearly all actives have a fitted effect of over 45% in size
Details: RealTime-Glo luminescence; series mostly up to 76.8 µM
Excerpt: U.S. Tox21 Program National Center for Advancing Translational Sciences [NCATS] NIH Chemical Genomics Center [NCGC] U.S. Environmental Protection Agency [EPA] National Institutes of Environmental Health Sciences [NIEHS] National Toxicology Program [NTP] U.S. Food and Drug Administration [FDA] Tox21 Assay Overview: Measure of cell viability is critical in the cell-base assay. Analysis of cell viability is necessary for the characterization of cell responses to cytotoxic drugs and environmental stress. A RealTime-Glo MT Cell Viability Assay to monitor cell viability in real time of continues cell culture during 40 hours of compound treatment was used to screen Tox21 10K library compounds in Hek293 cells. The RealTime-Glo MT Cell Viability Assay is a nonlytic, homogeneous, bioluminescent method to measure cell viability in real time using a simple, plate-based method. The assay involves adding NanoLuc luciferase and a cell-permeant prosubstrate to cells in culture. Viable cells reduce the proprietary prosubstrate to generate a substrate for NanoLuc luciferase. This substrate diffuses from cells into the surrounding culture medium, where it is rapidly used by the NanoLuc Enzyme to produce a luminescent signal. The signal correlates with the number of viable cells, making the assay well suited for cytotoxicity studies.
Tox21 Assay Protocol Summary: The mixture of Hek293 cell suspension and reagents were dispensed at 600cells/6 ul/well in 1536-well tissue culture treated black solid bottom plates using a Multidrop dispenser. After the assay plates were incubated at a 37 C/5% CO2 incubator for 5 hours, 23 nL of compounds dissolved in DMSO, positive and negative controls was transferred to the assay plate by a pintool work station. The plates were incubated at 37 C for 40 hours. The luminescence intensity were measured at 0h, 8h, 16h, 24h, 32h and 40h time points using ViewLux plate reader during compound treatment.

Row | SMILES | Potency | activity change, negative = cytotoxicity
1 | Cc1cccc(C)c1NC(=O)c1cc(S(N)(=O)=O)c(Cl)cc1O | inactive | –
2 | CCCCCCCCCCCCCCCC(=O)OCC | inactive | –
3 | CC(=O)N[C@@H](Cc1ccc(O)cc1)C(=O)O | inactive | –
4 | FC(F)(F)C(F)(F)C(F)(F)C(F)(F)CCI | inactive | –
5 | Cc1ccc(N(CC2=NCCN2)c2cccc(O)c2)cc1 | inactive | –
6 | COc1ccc(CCN(C)CCCN2CCc3cc(OC)c(OC)cc3CC2=O)cc1OC | inactive | –
7 | O=C1OC[C@H](Cc2cccc(O)c2)[C@H]1Cc1cccc(O)c1 | inactive | –
8 | CCc1ccc(C)cc1 | inactive | –
9 | CCCCCCC(CO)CCCC (stereo not given) | inactive | –
10 | CC(CCc1ccc(O)cc1)NCCc1ccc(O)c(O)c1 (stereo not given) | inactive | –
11 | O=C(O)CCC(=O)OC[C@@H](NC(=O)C(Cl)Cl)[C@H](O)c1ccc([N+](=O)[O-])cc1 | inactive | –
12 | CC(=O)C(C)=O | inactive | –
13 | Cc1ccc(NC(=O)N(C)C)cc1NC(=O)N(C)C | inactive | –
14 | CC[C@H]1OC(=O)[C@H](C)[C@@H](O[C@H]2C[C@@](C)(OC)[C@@H](O)[C@H](C)O2)[C@H](C)[C@@H](O[C@@H]2O[C@H](C)C[C@H](N(C)C)[C@H]2O)[C@](C)(O)C[C@@H](C)C(=O)[C@H](C)[C@@H](O)[C@]1(C)O | inactive | –
15 | COc1ccc(-c2cc(=S)ss2)cc1 | inactive | –
16 | C[C@@H]1C[C@H]2[C@@H]3CCC4=CC(=O)C=C[C@]4(C)[C@@]3(F)[C@@H](O)C[C@]2(C)[C@@]1(O)C(=O)COP(=O)(O)O | inactive | –
17 | CCN(CC)C(=O)N1CCN(C)CC1 | inactive | –
18 | c1ccc2sc(SSc3nc4ccccc4s3)nc2c1 | – | -1.35% [at 15.8 µM] (inactive)
19 | CC(C)C1CCC(C(=O)N[C@H](Cc2ccccc2)C(=O)O)CC1 (stereo not given in full) | inactive | –
20 | O=C(O)c1cc(Cl)cc(Cl)c1O | inactive | –

Row | SMILES | Potency | activity change, negative = cytotoxicity
21 | CC(=O)OCCC1CCCCC1 | inactive | –
22 | CC(C)N=C=NC(C)C | inactive | –
23 | Cc1ccc(N(CCO)CCO)cc1 | inactive | –
24 | COc1ccc(C(=O)NCc2ccc(OCCN(C)C)cc2)cc1OC | inactive | –
25 | CCCCCCCC/C=C/C(=O)O | inactive | –
26 | CC(C)C(=O)OCCOc1ccccc1 | inactive | –
27 | CC(C)c1ccc(C(=O)N=C(N)N)cc1S(C)(=O)=O | inactive | –
28 | C1=CCC2CC=CC2C1 (stereo not given) | inactive | –
29 | C=CC(=O)NC(C)C | inactive | –
30 | CCN(Cc1cccc(S(=O)(=O)O)c1)c1ccc(C(=C2C=CC(=[N+](CC)Cc3cccc(S(=O)(=O)O)c3)C=C2)c2ccccc2S(=O)(=O)[O-])cc1 | inactive | –
31 | CC(O)Cn1cnc2c1c(=O)n(C)c(=O)n2C (stereo not given) | inactive | –
32 | CC(C)(C)CCCCCCOC(=O)c1ccccc1C(=O)OCCCCCCC(C)(C)C | inactive | –
33 | CC(CO)(CO)C(=O)O | inactive | –
34 | O=C(O)c1cccc(C[C@@H]2COc3ccc(OCc4nc5cc(F)ccc5s4)cc3[C@@H]2O)c1 | inactive | –
35 | O=C(Nc1ccc(C(=O)O)c(O)c1)c1ccccc1 | inactive | –
36 | O=[N+]([O-])C1(Br)COCOC1 | inactive | –
37 | CC(C)C(O)C(C)(C)CO (stereo not given) | inactive | –
38 | COC(CC(C)CCCC(C)(C)O)OC (stereo not given) | inactive | –
39 | COc1ccc2nc(S(=O)Cc3ncc(C)c(OC)c3C)[nH]c2c1 (stereo not given) | inactive | –
40 | CO[C@@H]1[C@@H](OC)[C@H](C)[C@@](O)(CC(=O)O)O[C@H]1[C@H](C)[C@H]1O[C@@]2(CC[C@@](C)([C@H]3CC[C@@](C)([C@@H]4O[C@@H]([C@H]5O[C@](C)(O)[C@H](C)C[C@@H]5C)C[C@@H]4OC4C[C@H](OC)[C@@H](OC)[C@H](C)O4)O3)O2)C[C@H](O)[C@H]1C (stereo not given in full) | inactive | –
